This is an account of results in PubChem BioAssay AID652257 (The Scripps Research Institute Molecular Screening Center, 2013).

Structures are written as SMILES. About 4,800 (1.3%) of roughly 370,000 compounds were called active. This is one part of a sample in which actives are shown more often than they occur. Unmarked numbers belong to inactive results.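 Rule for the calls: active = inhibition above about 21% made by adding two undisclosed values (limit read from the data); inactive = the rest.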

For this assay, the target named is Protein arginine N-methyltransferase 1 (Homo sapiens) (UniProt Q99873). Kind of assay: PRMT1 methyltransferase inhibitors, primary screen, biochemical, fluorescence polarization (AID 652257). The conditions noted are these: recombinant PRMT1, activity-based probe fluorescence polarization; at 2.79 µM; hits give high values. In general terms: Polarisation of emitted light reports the rotation of a fluorescent probe.
Protein arginine N-methyltransferase 1 (Homo sapiens), sequence (Q99873 whole entry, looked up): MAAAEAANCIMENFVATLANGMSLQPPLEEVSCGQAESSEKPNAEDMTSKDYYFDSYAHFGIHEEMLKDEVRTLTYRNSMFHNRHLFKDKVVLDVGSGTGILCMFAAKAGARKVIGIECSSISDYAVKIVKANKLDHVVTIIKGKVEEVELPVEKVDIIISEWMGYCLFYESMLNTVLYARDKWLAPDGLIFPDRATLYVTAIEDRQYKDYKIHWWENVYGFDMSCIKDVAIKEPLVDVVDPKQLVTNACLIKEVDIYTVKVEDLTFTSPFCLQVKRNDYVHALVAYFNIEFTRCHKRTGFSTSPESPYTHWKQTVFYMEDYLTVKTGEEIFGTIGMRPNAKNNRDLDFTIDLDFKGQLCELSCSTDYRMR
Regarding `O=C(CSCc1ccc([N+](=O)[O-])cc1)NCCSCc1ccccc1`, the inhibition is -0.87%.
The same measure for `COc1cccc(NC(=O)CN(C)C(=O)c2cc(Cl)nc3ccccc23)c1`: -4.52%; for `OCCn1c(-c2ccccc2)csc1=Nc1ccccc1`: 63.9% (active).
The same measure for `O=C(CSc1nc2ccccc2s1)N=Nc1c(O)[nH]c2ccccc12`: 2.56%.
With `c1ccc(Cc2c(-c3ccco3)nc3c4ccccc4ccn23)cc1`, the inhibition was 26.2% (active).
The same measure for `COc1ccccc1C(=O)CSc1nnc(-c2ccccn2)n1-c1ccccc1`: -1.16%; for `C[n+]1ccc(/C=C/c2c[nH]c3ccccc23)cc1`: 4.53%.
The same measure for `C=CCN1C(C(=O)OC)CN(Cc2cn(Cc3ccccc3)nn2)CCS1(=O)=O` (configuration not stated): -1.05%; for `O=C(NN1C(=O)C2C3C=CC(O3)C2C1=O)c1ccncc1` (configuration not stated): 3.88%.
Consider `Cc1ccc(-n2c(SCC(=O)Nc3ccc(S(=O)(=O)Nc4nccs4)cc3)nnc2-c2ccccn2)cc1`, for which the inhibition was -1.31%.
On to `COC(=O)N1Cc2ccnnc2CC1c1ccccc1Br` (configuration not stated), for which the inhibition was -1.59%.
For the compound `O=C(Nc1c(-c2ccccc2)nc2c(Br)cc(Br)cn12)c1ccco1`, the inhibition was 0.75%.
In the case of `NS(=O)(=O)c1ccc(NC(=S)NNC(=O)c2cccs2)cc1`, the inhibition is 0.74%.
Next, `CCOc1ccc2[nH]c(=S)sc2c1`: 10.4%; `CCOC(=O)c1cc2n(c1N)-c1ccccc1C2=O`: 29.4% (active); `CCOc1ccc(C(=O)CCC(=O)Nc2ccncc2)cc1`: -2.2%.
The same measure for `COC(=O)c1ccc(Cc2ccccc2)o1`: -1.95%; for `C[C@H](C(=O)N(C)c1ccccc1)[C@@H](O)c1ccc2ccccc2c1`: 6.67%.
The same measure for `O=C(Nc1cc(S(=O)(=O)N2CCOCC2)ccc1OCC(F)(F)F)c1ccc(N2CCCC2=O)cc1`: -0.65%.
`COc1ccccc1C(C)NC(=O)Cc1ccsc1` (configuration not stated): the inhibition was -0.88%.
Next, `CC(C)(C)c1nnc2sc(SCC(O)=C(C#N)c3nc4ccccc4[nH]3)nn2c1=O`: 21.6% (active).
As to `Clc1ccc(-n2c(SC/C=C/c3ccccc3)nnc2-c2ccco2)cc1`, the inhibition is 2.59%.
The same measure for `CC(CCN1CCC(C(O)(c2ccccc2)c2ccccc2)CC1)Oc1ccc(C(F)(F)F)cc1` (configuration not stated): 0.57%.
Next, `COc1ccc(OCCCC(=O)Nc2nnc(C3CCCO3)s2)cc1` (configuration not stated): 2.04%; `Cc1nc2sc(C(c3ccco3)N3CCOCC3)c(O)n2n1` (configuration not stated): 49.8% (active); `COC(=O)C12C=C3CC(c4ccccc4)=C3C(=O)N1Cc1[nH]c3ccccc3c1C2` (configuration not stated): -2.05%.
For the compound `CCC(=O)c1c(CC)c2n3c1=CC[C@H]3CC(Br)C=2` (some centres not stated), the inhibition was 0.28%.
As to `CC1CCN(C(=O)C2CCN(S(=O)(=O)N3CCC4(CC3)OCCO4)CC2)CC1`, the inhibition was -2.98%.
Next, `O=C(Nc1cccc(Cl)c1)OC1CC2CC1[C@H]1CCCCN1[C@H]2Cc1ccccc1` (some centres not stated): 1.47%; `Cc1cccc(NC(=O)CSc2nnc(CCNC(=O)OC(C)(C)C)o2)c1C`: -1.24%; `C[C@H]1CN([C@@H](C)CO)S(=O)(=O)c2ccc(Br)cc2O[C@H]1CN(C)C(=O)c1cnccn1`: -6.2%.
As for `CCN(C(=O)[C@@H](C1CC1)[C@@H](O)c1ccc2ccccc2c1)c1ccccc1`, the inhibition was -0.98%.
Next, `COC(=O)[C@]12C[C@H](CC(=O)NCc3cccs3)C(=O)N(CCc3ccc(OC)c(OC)c3)C1=C[C@H](C(C)C)O[C@@H]2C1CC1`: -1.28%.
Consider `CC1Cc2ccccc2N1CC(=O)Nc1ccc(S(N)(=O)=O)cc1` (configuration not stated), for which the inhibition is -0.96%.
Next, `COCC(C)NC(=O)CSc1nc2nn(-c3ccccc3)c(=O)c-2c2n1CCCCC2` (configuration not stated): 5.41%.
As for `COC(=O)c1cccc(Cn2ccc3ccc(-c4ccc5ccn(C(=O)c6ccccc6C)c5c4)cc32)c1`, the inhibition was 1.92%.
For `NC(=O)NC(=O)CSc1nc2cc([N+](=O)[O-])ccc2n1-c1cccc(C(F)(F)F)c1`, the inhibition is -3.17%.
The same measure for `CC(C)(C)c1ccc(C(CC(=O)O)NS(=O)(=O)Cc2ccccc2)cc1` (configuration not stated): -1.05%; for `Cc1cc(C)c(S(=O)(=O)NN=C2c3ccccc3[C@H]3Cc4csc[n+]4[C@@H]23)c(C)c1`: 52.5% (active).
Regarding `CCC(C)[C@@H](C(=O)OC)N(CCc1cn(Cc2ccccc2)nn1)S(=O)(=O)c1ccccc1Br` (some centres not stated), the inhibition was 1.11%.
The same measure for `NC(=O)C1(N2CCCCC2)CCN(C2CC(=O)N(Cc3ccc(N4CCCC4=O)cc3)C2=O)CC1` (configuration not stated): 41.5% (active).
Next, `CC1(C(=O)NCc2ccc3c(c2)OCO3)CCN1CCc1ccccc1` (configuration not stated): -4.72%.
As to `CCCCOCCCNC(=O)C[C@H]1C[C@@]2(C(=O)OC)C(=C[C@H](COCc3ccccc3)O[C@@H]2C)N(Cc2cccc3ccccc23)C1=O`, the inhibition is -1.04%.
Take `Cc1ccc(C)c(S(=O)(=O)N(C)c2ccc(OC(=O)C3CCN(C(=O)c4ccc(F)cc4)CC3)cc2)c1`: the inhibition is 0.47%.
The same measure for `Cc1c(NS(=O)(=O)c2cccc(C(=O)Nc3ccc(SC(F)F)cc3)c2)c(=O)n(-c2ccccc2)n1C`: 21.1% (active); for `COc1ccccc1C1C(C#N)=C(N)Oc2c1c(-c1ccccc1)nn2-c1ccccc1` (configuration not stated): 5.44%.
Next, `CN(C(=O)c1cccc(NC(=O)Cc2cccc([N+](=O)[O-])c2)c1)C1CCCCC1`: -0.61%.
Next, `COC(=O)[C@H](C(C)C)N(CCCc1cn(Cc2ccccc2)nn1)S(=O)(=O)c1ccc(F)cc1Br`: 1.25%; `COC(=O)C1CN(CC(C)C)CCS(=O)(=O)N1Cc1ccc(F)cc1` (configuration not stated): 1.47%; `CCOC(=O)N1CCN(C(c2cccnc2)c2ccc3cccnc3c2O)CC1` (configuration not stated): 26.1% (active).
For `Cc1nnc(SCc2cc(=O)[nH]c(N3CCN(Cc4ccccc4)CC3)n2)s1`, the inhibition was -2.63%.
The same measure for `O=S(=O)(Nc1n[nH]c(C(F)(F)F)n1)c1ccccc1`: -0.91%.
For `Cc1c[nH]c2cccc(-c3ccc(Cl)cc3)c12`, the inhibition was -0.29%.
For the compound `Cc1c(NC(=S)NCc2ccc(F)cc2)cccc1[N+](=O)[O-]`, the inhibition was 4.29%.
In the case of `O=C(Nc1cccc(F)c1)c1cc(-c2ccco2)nc2ccccc12`, the inhibition is 30.3% (active).
Turning to `C=CCNC(=S)NNC(=O)COc1c(Cl)cc(Cl)cc1Cl`, the inhibition was 1.94%.
For the compound `CN(C)CC(=O)N[C@@H]1C[C@@H]2O[C@H](CO)CC[C@@H]2O[C@@H]1CCc1ccc(C#Cc2ccccc2)cc1`, the inhibition is -0.26%.
Next, `CCN(C(=O)CSc1nnc(-c2ccc(OC(F)F)cc2)n1N)C1CCS(=O)(=O)C1` (configuration not stated): -3.24%.
`CS(=O)(=O)N(CC(=O)N1CCN(Cc2ccccc2)CC1)c1ccc2c(c1)OCCO2`: the inhibition was -1.51%.
Next, `C[C@H]1[C@H](NC(=O)c2cccc(N(C)C)c2)CC[C@@]23CCCN2C(=O)CCC[C@@H]13`: -0.17%.
The same measure for `CCC(c1ccc(NC(=O)OC(C)(C)C)cc1)c1cc(OC)cc(OC)c1` (configuration not stated): 0.65%; for `O=C1CC[C@@H](COc2ccc3[nH]cc(-c4ccccc4)c3c2-c2ccccc2)N1`: -0.73%; for `Cc1cccc(-c2nc3c(c(SCC(=O)N4CCOCC4)n2)CCCC3)c1`: -2.28%.
Next, `COc1ccc(C)cc1NC(=O)CSc1nc(SC)ns1`: 16%.
Regarding `COc1ccc(-n2c(SCC(=O)NC3CCCC3)nnc2-c2ccncc2)cc1`, the inhibition was 4.19%.
Next, `CSc1ccc(C=Nn2c(-c3ccc(F)cc3)n[nH]c2=S)cc1`: 21.3% (active).
Next, `CC(C)CNC(=O)COC(=O)/C=C/c1ccco1`: 3.56%.
For `CC1CC1C(=O)OCC(=O)Nc1cccc(F)c1` (configuration not stated), the inhibition was 2.32%.
The same measure for `CCOC(=O)c1ccc(N2C(=O)CC(N3CCN(C(=O)c4ccccc4)CC3)C2=O)cc1` (configuration not stated): -1.22%; for `COc1ccc(N2C(=O)C(O)C2c2ccc(C)cc2)cc1` (configuration not stated): 3.23%.
Regarding `Cc1ccccc1NC(=O)COC(=O)c1ccc(Sc2ncn[nH]2)c([N+](=O)[O-])c1`, the inhibition is -0.43%.
Next, `Cc1cccc(Oc2c([N+](=O)[O-])c(=O)n(C)c3ccccc23)c1`: 30% (active); `COc1ccccc1CN(C)C(=O)C1(c2ccc(Cl)cc2)CC1`: -2.06%; `CCOc1ccc(-c2n[nH]c(=S)n2/N=C/c2cc3c(cc2[N+](=O)[O-])OCO3)cc1`: -0.65%.
The same measure for `COc1ccc(C(=O)Nc2ccc(-n3nncc3C(C)(C)C)cc2)cc1`: 1.48%; for `O=C(N[C@H](C(=O)N1CCC[C@H]1C(=O)NCCc1ccccc1Cl)c1ccccc1)c1ccccc1`: 4.7%.
For `Cc1ccccc1CN1C[C@@H]2C[C@@H](c3cn(C)nc3-c3ccccc3)N3CCC[C@@]23C1=O`, the inhibition is 67.8% (active).
The same measure for `Cc1cccc(NC(=O)CSC(N)=O)c1C`: 35.8% (active).
Next, `Cc1ccc(-n2c(COc3ccccc3)nnc2SCC(=O)Nc2ccc3c(c2)OCCO3)cc1`: 1.77%.
Next, `O=c1[nH]c2ccccc2n2c(-c3ccccc3)nnc12`: 85.2% (active).
On to `Cc1sc(NC(=O)c2ccc3ncsc3c2)c(C(N)=O)c1C`, for which the inhibition was 33.8% (active).
`Cc1cccc(N2CCN(C(=O)/C=C/c3ccco3)CC2)c1C`: the inhibition was 29.9% (active).
The same measure for `O=C1CCN(CCCc2ccccc2)CCN1CCO`: -6.27%; for `COc1ccccc1-n1ccnc(SCC(=O)NC2CCCCC2)c1=O`: 1.07%; for `Clc1ccc(Nc2ccc3ccccc3n2)cc1`: -3.42%.
Next, `O=C(NCCCn1ccnc1)/C(=C\c1ccccc1F)NC(=O)c1ccccc1`: -3.1%; `O=C(CNS(=O)(=O)c1ccccc1)NCC(=O)OCc1ccccc1F`: 1.67%.

Broadly, the inhibition is the change of the read-out against control, counted positive when it falls.
